In all, about 2,900 compounds were measured (“NF-kB SEAP reporter activity, fold change vs agonist alone”: median about 0.99, highest 2% from about 2.6 on). This excerpt belongs to a sample that is enriched for the highest values.
Columns and labels:
[1] = tested on: RAW-Dual; assay: NF-kB SEAP reporter activity, fold change vs agonist alone; cytotoxicity flag (confluency mask): not cytotoxic; higher = enhanced NF-kB activity
How it was run: (§1)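 Reporter activity is given as fold change relative to agonist-alone wells. To measure it, 50 nL of library stock was pin-tooled onto RAW-Dual macrophages (50,000 cells/well, DMEM, 384-well plates), a PRR agonist followed 1 h later, and cells stayed at 37 °C, 5% CO2. Twenty hours on, supernatant was assayed for IRF (QuantiLuc luminescence) and NF-κB (QuantiBlue, 620 nm absorbance), and wells under 70% of agonist-control IncuCyte confluency in both mask sets were marked cytotoxic.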

[2] = tested on: RAW-Dual; assay: NF-kB SEAP reporter activity, fold change vs agonist alone; higher = enhanced NF-kB activity; details: cytotoxicity flag (confluency mask): not cytotoxic
How it was run: as §1

[3] = agonist: ODN 1826 (TLR9) 0.5 ug/mL
[4] = agonist: Pam2CSK4 (TLR2/6) 0.1 ug/mL
[5] = agonist: Pam3CSK4 (TLR2/1) 0.1 ug/mL
[6] = library stock concentration (final ~1000-fold dilution): 10 mM, agonist: Imiquimod (TLR7) […]
[7] = library stock concentration (final ~1000-fold dilution): 10 mM, agonist: MPLA (TLR4) […]
[8] = library stock concentration (final ~1000-fold dilution): 10 mM water, agonist: Imiquimod (TLR7) […]
[9] = library stock concentration (final ~1000-fold dilution): 10 mM water, agonist: MPLA (TLR4) […]

O=C(Nc1nccs1)C(c1cc(F)ccc1O)N1Cc2ccccc2C1=O (stereo not given) (library stock concentration (final ~1000-fold dilution): 10 mM) was tested, and the “NF-kB SEAP reporter activity” value ([1]; agonist: LPS (TLR4) 0.1 ug/mL) was 0.902, the “NF-kB SEAP reporter activity” value [1, 3] was 0.989 and the “NF-kB SEAP reporter activity” value [1, 4] was 0.865. The “NF-kB SEAP reporter activity” value [1, 5] was 1.02.

O=C(Nc1nccs1)C(c1cc(F)ccc1O)N1Cc2ccccc2C1=O (stereo not given) was tested, and the “NF-kB SEAP reporter activity” value [2, 6] was 0.944 and the “NF-kB SEAP reporter activity” value [2, 7] was 0.982.

For CCOC(=O)CC(=O)O, the “NF-kB SEAP reporter activity” value [2, 8] was 0.955 and the “NF-kB SEAP reporter activity” value [2, 9] was 1.

With CCOC(=O)CC(=O)O (library stock concentration (final ~1000-fold dilution): 10 mM water) the “NF-kB SEAP reporter activity” value ([1]; agonist: LPS (TLR4) 0.1 ug/mL) was 1.31, the “NF-kB SEAP reporter activity” value [1, 3] was 1.09 and the “NF-kB SEAP reporter activity” value [1, 4] was 1.18. The “NF-kB SEAP reporter activity” value [1, 5] was 1.03.

With CCCCOc1cc(C(=O)NCCN(CC)CC)c2ccccc2n1.Cl the “NF-kB SEAP reporter activity” value [2, 6] was 1.57 and the “NF-kB SEAP reporter activity” value [2, 7] was 1.01.

In the case of CCCCOc1cc(C(=O)NCCN(CC)CC)c2ccccc2n1.Cl (library stock concentration (final ~1000-fold dilution): 10 mM), the “NF-kB SEAP reporter activity” value ([1]; agonist: LPS (TLR4) 0.1 ug/mL) is reported as 0.994, the “NF-kB SEAP reporter activity” value [1, 3] is reported as 0.959 and the “NF-kB SEAP reporter activity” value [1, 4] is reported as 0.866. The “NF-kB SEAP reporter activity” value [1, 5] was 1.09.

With CN1CCOC(c2ccccc2)c2ccccc2C1.Cl (stereo not given) (library stock concentration (final ~1000-fold dilution): 10 mM water) the “NF-kB SEAP reporter activity” value ([1]; agonist: LPS (TLR4) 0.1 ug/mL) was 1.36, the “NF-kB SEAP reporter activity” value [1, 3] was 0.943 and the “NF-kB SEAP reporter activity” value [1, 4] was 1.05. For the same molecule, the “NF-kB SEAP reporter activity” value [1, 5] was 0.969.

For CN1CCOC(c2ccccc2)c2ccccc2C1.Cl (stereo not given), the “NF-kB SEAP reporter activity” value [2, 8] was 1.12 and the “NF-kB SEAP reporter activity” value [2, 9] was 1.03.

With COc1ccc(S(=O)(=O)N(C(C)=O)c2ccccc2/C=C/c2cc[n+]([O-])cc2)cc1 (library stock concentration (final ~1000-fold dilution): 10 mM) the “NF-kB SEAP reporter activity” value ([1]; agonist: LPS (TLR4) 0.1 ug/mL) was 1.85, the “NF-kB SEAP reporter activity” value [1, 3] was 2.59 and the “NF-kB SEAP reporter activity” value [1, 4] was 1.94. The “NF-kB SEAP reporter activity” value [1, 5] was 1.43.

In the case of COc1ccc(S(=O)(=O)N(CCO)c2ccccc2CN(C)CC=Cc2ccc(Cl)cc2)cc1, the “NF-kB SEAP reporter activity” value [2, 6] is reported as 0.802 and the “NF-kB SEAP reporter activity” value [2, 7] is reported as 1.07.

With COc1ccc(S(=O)(=O)N(C(C)=O)c2ccccc2/C=C/c2cc[n+]([O-])cc2)cc1 the “NF-kB SEAP reporter activity” value [2, 6] was 2.17 and the “NF-kB SEAP reporter activity” value [2, 7] was 1.61.

In the case of COc1ccc(S(=O)(=O)N(CCO)c2ccccc2CN(C)CC=Cc2ccc(Cl)cc2)cc1 (library stock concentration (final ~1000-fold dilution): 10 mM), the “NF-kB SEAP reporter activity” value ([1]; agonist: LPS (TLR4) 0.1 ug/mL) is reported as 0.958, the “NF-kB SEAP reporter activity” value [1, 3] is reported as 0.257 and the “NF-kB SEAP reporter activity” value [1, 4] is reported as 0.537. The “NF-kB SEAP reporter activity” value [1, 5] was 0.372.

In the case of C=C1C(CO)C(O)CC1n1cnc2c(=O)nc(N)[nH]c21 (stereo not given) (library stock concentration (final ~1000-fold dilution): 10 mM), the “NF-kB SEAP reporter activity” value ([1]; agonist: LPS (TLR4) 0.1 ug/mL) is reported as 1.32, the “NF-kB SEAP reporter activity” value [1, 3] is reported as 0.996 and the “NF-kB SEAP reporter activity” value [1, 4] is reported as 1.37. The “NF-kB SEAP reporter activity” value [1, 5] was 0.846.

In the case of C=C1C(CO)C(O)CC1n1cnc2c(=O)nc(N)[nH]c21 (stereo not given), the “NF-kB SEAP reporter activity” value [2, 7] is reported as 1.07.

With CNC1C(O)C(OC2C(NC(=O)C(O)CN)CC(N)C(OC3OC(CN)C(O)C(O)C3O)C2O)OCC1(C)O.O=S(=O)(O)O (stereo not given) (library stock concentration (final ~1000-fold dilution): 10 mM water) the “NF-kB SEAP reporter activity” value ([1]; agonist: LPS (TLR4) 0.1 ug/mL) was 1.03, the “NF-kB SEAP reporter activity” value [1, 3] was 1.09 and the “NF-kB SEAP reporter activity” value [1, 4] was 1.3. For the same molecule, the “NF-kB SEAP reporter activity” value [1, 5] was 1.14.

CNC1C(O)C(OC2C(NC(=O)C(O)CN)CC(N)C(OC3OC(CN)C(O)C(O)C3O)C2O)OCC1(C)O.O=S(=O)(O)O (stereo not given) was tested, and the “NF-kB SEAP reporter activity” value [2, 8] was 0.944 and the “NF-kB SEAP reporter activity” value [2, 9] was 1.01.

COc1ccc(C(NC(=O)c2cnc(-c3cccnn3)nc2O)c2ccc(OC)cc2)cc1 (library stock concentration (final ~1000-fold dilution): 10 mM) was tested, and the “NF-kB SEAP reporter activity” value ([1]; agonist: LPS (TLR4) 0.1 ug/mL) was 2.9, the “NF-kB SEAP reporter activity” value [1, 3] was 0.861 and the “NF-kB SEAP reporter activity” value [1, 4] was 0.898. The “NF-kB SEAP reporter activity” value [1, 5] was 1.02.

With COc1ccc(C(NC(=O)c2cnc(-c3cccnn3)nc2O)c2ccc(OC)cc2)cc1 the “NF-kB SEAP reporter activity” value [2, 6] was 0.974 and the “NF-kB SEAP reporter activity” value [2, 7] was 1.03.

With O=C(O)c1ccc(Br)c(O)c1 the “NF-kB SEAP reporter activity” value [2, 7] was 1.11.

In the case of O=C(O)c1ccc(Br)c(O)c1 (library stock concentration (final ~1000-fold dilution): 10 mM), the “NF-kB SEAP reporter activity” value ([1]; agonist: LPS (TLR4) 0.1 ug/mL) is reported as 1.11, the “NF-kB SEAP reporter activity” value [1, 3] is reported as 0.975 and the “NF-kB SEAP reporter activity” value [1, 4] is reported as 1.09. The “NF-kB SEAP reporter activity” value [1, 5] was 0.729.

O=C(/C=C/c1ccc(O)c(O)c1)O[C@@H]1CC(O)(C(=O)O)C[C@@H](OC(=O)/C=C/c2ccc(O)c(O)c2)C1O (stereo not given in full) was tested, and the “NF-kB SEAP reporter activity” value [2, 6] was 0.841 and the “NF-kB SEAP reporter activity” value [2, 7] was 1.01.

In the case of O=C(/C=C/c1ccc(O)c(O)c1)O[C@@H]1CC(O)(C(=O)O)C[C@@H](OC(=O)/C=C/c2ccc(O)c(O)c2)C1O (stereo not given in full) (library stock concentration (final ~1000-fold dilution): 10 mM), the “NF-kB SEAP reporter activity” value ([1]; agonist: LPS (TLR4) 0.1 ug/mL) is reported as 1.24, the “NF-kB SEAP reporter activity” value [1, 3] is reported as 1.04 and the “NF-kB SEAP reporter activity” value [1, 4] is reported as 1.11. For the same molecule, the “NF-kB SEAP reporter activity” value [1, 5] was 1.18.

In the case of CC(C)NC(=O)C1CCC(n2c(=NC(=O)c3ccc(F)cc3)[nH]c3ccc(CN4CCC(C(C)(C)O)CC4)cc32)CC1 (stereo not given) (library stock concentration (final ~1000-fold dilution): 10 mM), the “NF-kB SEAP reporter activity” value ([1]; agonist: LPS (TLR4) 0.1 ug/mL) is reported as 1.17, the “NF-kB SEAP reporter activity” value [1, 3] is reported as 0.713 and the “NF-kB SEAP reporter activity” value [1, 4] is reported as 1.24. The “NF-kB SEAP reporter activity” value [1, 5] was 2.16.

With CC(C)NC(=O)C1CCC(n2c(=NC(=O)c3ccc(F)cc3)[nH]c3ccc(CN4CCC(C(C)(C)O)CC4)cc32)CC1 (stereo not given) the “NF-kB SEAP reporter activity” value [2, 6] was 1.44 and the “NF-kB SEAP reporter activity” value [2, 7] was 0.822.

In the case of Cc1cc(Nc2nc(NC(C)c3ccc(F)cc3)c(C#N)cc2F)n[nH]1 (stereo not given), the “NF-kB SEAP reporter activity” value [2, 6] is reported as 1 and the “NF-kB SEAP reporter activity” value [2, 7] is reported as 0.984.

Cc1cc(Nc2nc(NC(C)c3ccc(F)cc3)c(C#N)cc2F)n[nH]1 (stereo not given) (library stock concentration (final ~1000-fold dilution): 10 mM) was tested, and the “NF-kB SEAP reporter activity” value ([1]; agonist: LPS (TLR4) 0.1 ug/mL) was 1.87, the “NF-kB SEAP reporter activity” value [1, 3] was 0.965 and the “NF-kB SEAP reporter activity” value [1, 4] was 1.44. The “NF-kB SEAP reporter activity” value [1, 5] was 0.993.

In the case of Cc1cc(Nc2cc(Cl)nc(Oc3ccc([N+](=O)[O-])cc3)n2)n[nH]1, the “NF-kB SEAP reporter activity” value [2, 6] is reported as 1.24 and the “NF-kB SEAP reporter activity” value [2, 7] is reported as 2.16.

In the case of Cc1cc(Nc2cc(Cl)nc(Oc3ccc([N+](=O)[O-])cc3)n2)n[nH]1 (library stock concentration (final ~1000-fold dilution): 10 mM), the “NF-kB SEAP reporter activity” value ([1]; agonist: LPS (TLR4) 0.1 ug/mL) is reported as 3.28, the “NF-kB SEAP reporter activity” value [1, 3] is reported as 2.32 and the “NF-kB SEAP reporter activity” value [1, 4] is reported as 1.82. The “NF-kB SEAP reporter activity” value [1, 5] was 2.92.

For O=C(O)[C@H](O)Cc1ccc(O)c(O)c1, the “NF-kB SEAP reporter activity” value [2, 8] was 0.919 and the “NF-kB SEAP reporter activity” value [2, 9] was 1.04.

With O=C(O)[C@H](O)Cc1ccc(O)c(O)c1 (library stock concentration (final ~1000-fold dilution): 10 mM water) the “NF-kB SEAP reporter activity” value ([1]; agonist: LPS (TLR4) 0.1 ug/mL) was 1.19, the “NF-kB SEAP reporter activity” value [1, 3] was 1.22 and the “NF-kB SEAP reporter activity” value [1, 4] was 1.1. The “NF-kB SEAP reporter activity” value [1, 5] was 1.

COc1nc2ccc(Br)cc2cc1C(c1ccccc1)C(O)(CCN(C)C)c1cccc2ccccc12 (stereo not given) (library stock concentration (final ~1000-fold dilution): 10 mM) was tested, and the “NF-kB SEAP reporter activity” value ([1]; agonist: LPS (TLR4) 0.1 ug/mL) was 0.761, the “NF-kB SEAP reporter activity” value [1, 3] was 0.86 and the “NF-kB SEAP reporter activity” value [1, 4] was 0.78. The “NF-kB SEAP reporter activity” value [1, 5] was 0.531.

With COc1nc2ccc(Br)cc2cc1C(c1ccccc1)C(O)(CCN(C)C)c1cccc2ccccc12 (stereo not given) the “NF-kB SEAP reporter activity” value [2, 6] was 0.771 and the “NF-kB SEAP reporter activity” value [2, 7] was 0.783.

NCC1OC(OC2C(CO)OC(OC3C(O)C(N)CC(N)C3OC3OC(CO)C(O)C(O)C3N)C2O)C(N)C(O)C1O.O=S(=O)(O)O (stereo not given) (library stock concentration (final ~1000-fold dilution): 10 mM water) was tested, and the “NF-kB SEAP reporter activity” value ([1]; agonist: LPS (TLR4) 0.1 ug/mL) was 1.05, the “NF-kB SEAP reporter activity” value [1, 3] was 1.24 and the “NF-kB SEAP reporter activity” value [1, 4] was 1.27. For the same molecule, the “NF-kB SEAP reporter activity” value [1, 5] was 1.03.

For NCC1OC(OC2C(CO)OC(OC3C(O)C(N)CC(N)C3OC3OC(CO)C(O)C(O)C3N)C2O)C(N)C(O)C1O.O=S(=O)(O)O (stereo not given), the “NF-kB SEAP reporter activity” value [2, 8] was 0.946 and the “NF-kB SEAP reporter activity” value [2, 9] was 1.03.
